{
  "source": "PubChem BioAssay AID651551",
  "about": "(Sanford-Burnham Center for Chemical Genomics, 2012)",
  "data": [
    {"assay": "GAPDH versus PEG-3 reporter suppression – cell-based, luminescence, counter-screen for PEG-3 promoter inhibitor project, SAR follow-up (AID 651551)", "settings": "HeLa PEG-Prom / GAPDH luciferase reporter, 6 or 24 h, run 2, 24 h; at 99 µM (top of the series)", "units": {"inhibition % (higher = more inhibition)": "%"}, "values": [
      {"smiles": "Cc1cc(NC(=O)c2ccccc2C)n(-c2nc3ccccc3[nH]2)n1", "inhibition % (higher = more inhibition)": 76.4},
      {"smiles": "Cc1cc(NC(=O)c2cccc(C)c2C)n(-c2nc3ccccc3[nH]2)n1", "inhibition % (higher = more inhibition)": 54.6},
      {"smiles": "CCCn1nc(C(=O)Nc2nc(-c3ccncc3)cs2)c2ccccc2c1=O", "inhibition % (higher = more inhibition)": 72},
      {"smiles": "COCCCNC(=O)c1ccc(Cn2c(=O)c3ccccc3n(Cc3ccccc3C#N)c2=O)cc1", "inhibition % (higher = more inhibition)": 78},
      {"smiles": "O=C(Nc1nccs1)c1nn(-c2ccccc2)c(=O)c2ccccc12", "inhibition % (higher = more inhibition)": 56.2},
      {"smiles": "Cc1ccc(Cl)cc1Nc1nc(-c2sc(NC(=O)c3ccco3)nc2C)cs1", "inhibition % (higher = more inhibition)": 85.8},
      {"smiles": "CCn1nc(C(=O)Nc2nc(-c3ccccn3)cs2)c2ccccc2c1=O", "inhibition % (higher = more inhibition)": 53.9},
      {"smiles": "Cc1cc(NC(=O)c2ccccc2C(F)(F)F)n(-c2nc3ccccc3[nH]2)n1", "inhibition % (higher = more inhibition)": 95.1},
      {"smiles": "COc1ccc(Cl)cc1Nc1nc(-c2sc(NC(=O)c3ccccc3)nc2C)cs1", "inhibition % (higher = more inhibition)": 75.6},
      {"smiles": "O=C(Nc1nc2ccccc2s1)c1nn(-c2ccccc2)c(=O)c2ccccc12", "inhibition % (higher = more inhibition)": 60.8},
      {"smiles": "COc1ccc(-n2nc(C(=O)NCC(=O)Nc3ccc(OC)c(OC)c3)c3ccccc3c2=O)cc1", "inhibition % (higher = more inhibition)": 86.5},
      {"smiles": "CCCn1nc(C(=O)Nc2nc(-c3ccccn3)cs2)c2ccccc2c1=O", "inhibition % (higher = more inhibition)": 71.7},
      {"smiles": "Cc1cc(NC(=O)c2ccccc2)n(-c2nc3ccccc3[nH]2)n1", "inhibition % (higher = more inhibition)": -1.45},
      {"smiles": "Cc1nc(NC(=O)c2ccccc2)sc1-c1csc(Nc2ccccc2)n1", "inhibition % (higher = more inhibition)": 87.7},
      {"smiles": "Cc1nc(NC(=O)c2ccccc2)sc1-c1csc(Nc2ccccc2Cl)n1", "inhibition % (higher = more inhibition)": 60.8},
      {"smiles": "COc1ccccc1Nc1nc(-c2sc(NC(=O)c3ccco3)nc2C)cs1", "inhibition % (higher = more inhibition)": 76.4},
      {"smiles": "CCn1cc(C(=O)NCc2ccco2)c(=O)c2cc(S(=O)(=O)N3CCCC3)ccc21", "inhibition % (higher = more inhibition)": 48.4},
      {"smiles": "COc1ccc(-n2nc(C(=O)NCC(=O)Nc3cccc(OC)c3)c3ccccc3c2=O)cc1", "inhibition % (higher = more inhibition)": 27.5},
      {"smiles": "COc1ccc(-n2nc(C(=O)NCC(=O)Nc3cc(OC)c(OC)c(OC)c3)c3ccccc3c2=O)cc1OC", "inhibition % (higher = more inhibition)": 71.7},
      {"smiles": "Cc1cc(NC(=O)c2ccccc2)n(-c2nc3ccccc3n2C)n1", "inhibition % (higher = more inhibition)": 4.57},
      {"smiles": "O=C(Nc1nc(-c2ccccc2)cs1)c1nn(-c2ccccc2)c(=O)c2ccccc12", "inhibition % (higher = more inhibition)": 43.1},
      {"smiles": "Cc1nc(NC(=O)c2ccccc2)sc1-c1csc(Nc2cccc(Cl)c2C)n1", "inhibition % (higher = more inhibition)": 46.8},
      {"smiles": "CCCn1nc(C(=O)Nc2nc3ccccc3s2)c2ccccc2c1=O", "inhibition % (higher = more inhibition)": 44.3}
    ]}
  ]
}
